# The list is not random: actives were taken first. Their share in the collection is about 7.6%.
# ELG1 repair inh = inhibitors of ELG1-dependent DNA repair in HEK293T cells; HEK293T ELG1-luciferase reporter, luminescence, 16 h; DNA damage induced by 5-fluorouridine; Potency, µM (top dose mostly 46.1 µM), inactives show at the highest dose activity change, negative = inhibition, usual class: inhibitors; 330,000 compounds, 2.3% hits; further: potency means the concentration at half of the fitted maximal effect; on the % scale 0 is the no-effect control and ±100 the full control effect; nearly all actives have a fitted effect of over 55% in size
#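 HEK293T cells expressing luciferase-tagged ELG1 (2,000/well) received 5-Fluorouridine plus compound or DMSO for 16 hr at 37 °C. Luciferase was read by ONE-Glo luminescence after 30 min at room temperature.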
# Giardia kill = Giardia lamblia killing. Giardia lamblia trophozoite viability. activity change, % at 7.66 µM, hits read low. 340,000 compounds, 0.15% hits; in the data active means activity change below about -80%; inconclusive means between about -30% and that limit;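 further: parasites exposed to compound for two days anaerobically before the ATP read; on the % scale 0 is the no-effect control and ±100 the full control effect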
#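 Each well holds 100 Giardia trophozoites and compound. After two days (48 hrs) at 37 deg C in anaerobic conditions, ATP is quantified by luminescence.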
# RORg inh = ROR gamma (mouse) transcription inhibition | P51450 | Drosophila S2 Gal4-RORgamma UAS-luciferase reporter, 20 h | Potency, µM (highest dose often 53.6 µM), for the others: at the top dose activity change, negative = inhibition, actives largely listed as inhibitors | 310,000 compounds, 5.4% hits | AID 2551; further: potency means the concentration at half of the fitted maximal effect; on the % scale 0 is the no-effect control and ±100 the full control effect; nearly all actives have a fitted effect of over 60% in size
# Target sequence (P51450 whole entry, looked up, the tested form may be a part): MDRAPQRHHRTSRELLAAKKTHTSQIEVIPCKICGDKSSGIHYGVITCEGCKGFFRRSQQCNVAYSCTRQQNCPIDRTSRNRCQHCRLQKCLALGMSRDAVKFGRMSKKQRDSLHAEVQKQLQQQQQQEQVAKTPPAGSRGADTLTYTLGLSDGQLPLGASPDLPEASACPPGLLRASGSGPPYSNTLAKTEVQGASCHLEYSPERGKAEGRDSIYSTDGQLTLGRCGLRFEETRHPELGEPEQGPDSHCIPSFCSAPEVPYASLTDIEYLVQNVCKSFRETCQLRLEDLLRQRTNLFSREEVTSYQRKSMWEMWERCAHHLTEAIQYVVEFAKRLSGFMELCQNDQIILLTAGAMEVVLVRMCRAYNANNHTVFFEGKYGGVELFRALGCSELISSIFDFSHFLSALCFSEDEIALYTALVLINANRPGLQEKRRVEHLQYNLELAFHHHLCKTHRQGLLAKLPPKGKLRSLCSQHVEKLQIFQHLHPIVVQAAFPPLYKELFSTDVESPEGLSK
#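 ROR gamma transcriptional activity was tracked as Gal4-UAS luciferase output in stably transfected Drosophila Schneider cells, with compound added 1 hr before 700 uM copper sulfate induction and a 20 hr ambient-temperature incubation.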
# VP16 counter = counter-screen for ROR gamma inhibitors: Gal4-VP16 reporter | Drosophila S2 Gal4-VP16 UAS-luciferase, luminescence, 20 h | Potency, µM (series often up to 53.6 µM), without a hit: top-dose activity, negative = inhibition, most hits filed as inhibitors | 310,000 compounds, 3.5% hits;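 further: Gal4-VP16 expression switched on by copper sulfate through the metallothionein promoter; potency means the concentration at half of the fitted maximal effect; on the % scale 0 is the no-effect control and ±100 the full control effect; nearly all actives have a fitted effect of over 50% in size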
# p53 reactivation = mutant p53 re-activation in reporter cells; H1299 p53-A138V BP100-luciferase reporter, luminescence, 24 h; Potency, µM (highest dose often 92.2 µM), for inactives: at the highest dose activity change, positive = activation, most hits filed as activators; 320,000 compounds, 0.063% hits; AID 504706; further: potency means the concentration at half of the fitted maximal effect; % of control where 0% means no effect; nearly all actives have a fitted effect of over 45% in size
#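 H1299 (p53-null), stable ts p53-A138V + BP100-Luc; 1000 cells/well, Opti-MEM/10% FBS; cpd 4 pt, 1:5; 24 h, 37 deg C, 5% CO2; detection reagent 10 min RT; luminescence.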
# BRCA1 expr up = BRCA1 expression activation; 380,000 compounds, 1.1% hits; Potency, µM (doses to about 46.1 µM), for the others: at the top dose activation, actives largely listed as activators; MCF7-BRCA1-FFLuc reporter, luminescence, 48 h; response scale: scaled: vehicle 0%, 10 µM genistein 100%; further: potency means the concentration at half of the fitted maximal effect; nearly all actives have a fitted effect of over 80% in size
#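 MCF7-BRCA1-FFLuc cells, 2000/well in phenol-red-free MEM, attached 2 h then treated 48 h at 37 C. Luciferase luminescence read 15 min after reagent; normalized to genistein maximum activation (10microM) and DMSO, concentration-response fitted.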
# * = called active by the depositor; u = inconclusive; x = no result shown; [ ] = another dose, or the depositor's remark. Unless noted, the call rests on the fitted dose curve; in most records, active means well fitted curve in the direction sought with a large enough effect; inconclusive means small, poorly fitted or top-dose-only effect, or another doubt; inactive means no such curve, though single readings can be large; an effect the other way counts as inactive or inconclusive.
SMILES,ELG1 repair inh,Giardia kill,RORg inh,VP16 counter,p53 reactivation,BRCA1 expr up
Cc1cccc(NC(=O)Nc2ccc3c(c2)CCC3)c1,u,0,2%,-15%,u,4.5µM*
COc1cc(Br)c(Br)cc1N,2%,12,12%,5%,-4%,-14%
O=C(Nc1ncc(Cc2ccc(C(F)(F)F)cc2)s1)c1ccc(-c2cccc([N+](=O)[O-])c2)o1,21µM*,-1,5.6µM*,7.1µM*,-4%,-42%
S=C(NCc1ccccc1)Nc1nccs1,13%,19,0.89µM*,1.3µM*,x,12%
Cc1cc(C(C)(C)CC(C)(C)C)ccc1OCCOCC[N+](C)(C)Cc1ccccc1,-16%,3,u,18µM*,-6%,-39%
COc1ccc(NC(=O)Nc2ccc(C)cc2OC(F)F)cc1OC,u,-26,u,u,1%,-39%
CC1(C)CC(=O)C(C2C3=C(CC(C)(C)CC3=O)Oc3ccc4ccccc4c32)C(=O)C1 (configuration not stated),u,-5,42%,6%,u,7.9µM*
CC(=O)c1cccc(Nc2nc(-c3sc(N)nc3C)cs2)c1,8.2µM*,-5,18%,1%,10%,-47%
Cn1c(=O)c2c(nc3n2CC(O)CN3c2ccccc2)n(C)c1=O (configuration not stated),x,-4,x,x,x,1%
COc1ccc(-n2c(C)c([N+](=O)[O-])c3ccc(O)c(CN4CCCCC4)c32)cc1,10µM*,-9,-11%,1%,-1%,-12%
O=C(CCc1nnc(CCCCc2ccccc2)o1)N1CCN(CCO)CC1,15%,-6,2%,-7%,-1%,16%
COc1ccc(OC)c(S(=O)(=O)N2CCCC(C(=O)NCc3ccco3)C2)c1 (configuration not stated),4%,-22,34%,-13%,-3%,10%
CCOC(=O)c1c(NC(=O)C(C)N2CCN(C(=O)c3ccco3)CC2)sc2c1CCCC2 (configuration not stated),7.3µM*,29,-35%,11µM*,-11%,-73%
COc1ccc(N2C(=O)C(CN3CCCCC3)C2c2ccccc2)cc1 (configuration not stated),-2%,12,8%,-7%[10 µM],9%,-5%
CCNC(=S)N/N=C1\C(=O)c2cccc3cccc1c23,3%,-20,3.2µM*,4.5µM*,0%,-58%
COc1ccc(/C(C#N)=C/c2ccccn2)cc1,u,-7,-30%,-14%,u,2.8µM*
O=C(CSc1nnc(-c2cccnc2)o1)Nc1nccs1,20%,16,x,x,26%,76%
CN=c1scc(C)n1/N=C/c1cc(Br)c(O)c(OC)c1,u,-14,12%,-5%,-5%,-48%
COc1ccc(C2=CC(=O)CC(c3ccc(F)cc3)C2)cn1 (configuration not stated),x,11,x,x,x,-13%
CCOCCCNC(=S)NCCCNc1nc2ccc(C)cc2cc1C#N,-6%,x,6.3µM*,-2%[10 µM],10%,x
CCCCN(CC)CCNC(=O)Cn1cc2c(n1)-c1c(oc(C(=O)N3CCCC3)c1C)CC2,9%,6,16µM*,u,-1%,-5%
Cc1noc(C(=O)NC2CCCCC2)c1Cl,2%,-20,-1%,6%,-1%,0%
O=C(Cc1c(F)cccc1Cl)Nc1ccc(S(=O)(=O)Nc2nccs2)cc1,-1%,-11,-2%,-10%,-7%,-21%
Cc1ccc(-n2nnnc2SC(C)C(=O)NCC(=O)Nc2ccc(F)c(F)c2F)c(C)c1 (configuration not stated),18µM*,-1,129%,-11%,-1%,-45%
Cc1cccc(-n2c(C)cc(/C=N/n3cnnc3)c2C)c1,1%,-7,u,20µM*,-14%,-31%
SMILES,ELG1 repair inh,Giardia kill,RORg inh,VP16 counter,p53 reactivation,BRCA1 expr up
CCOc1ccc(Nc2ccc(N)c(S(=O)(=O)O)c2)cc1,x,4,x,x,x,-25%
CC(=O)c1ccc(N2CCN(S(=O)(=O)c3ccc4c(c3)CC(C)N4C(C)=O)CC2)cc1 (configuration not stated),u,-4,u,u,-3%,-7%
O=C(COc1ccccc1)Nc1nc2c(s1)CCCC2,u,21,-12%,1%,19%,3.2µM*
COc1cccc(NC(=S)NN2CCN(C)CC2)c1,u,0,-18%,-14%,15%,71%
Cc1ccsc1/C=N/NC(=O)c1ccc(-n2cccc2)cc1,u,6,19%,-7%,2%,11µM*
CCSc1cc(C)nc2c(-c3ccccc3)c(C)nn12,29%,-8,0%,19%,3%,2%
CC(=O)c1ccc(NC(=S)Nc2cccc(Cl)c2C)cc1,13%,-1,11µM*,u,-2%,-7%
COC(=O)c1ccccc1NC(=O)CCCn1nc(C)c2c(C)n(-c3ccccc3)nc2c1=O,12%,-1,14%,-26%,-1%,9%
C/C(CS(=O)(=O)c1ccccc1)=N\O,-12%,-17,8%,-5%[10 µM],-3%,6%
CCOC(=O)/C=C1/SCC(=O)N1CC(=O)NC12CC3CC(CC(C3)C1)C2,x,-1,x,x,x,-8%
Clc1ccc(OCc2cn3ccccc3n2)c2ncccc12,u,-6,11µM*,u,0%,3.2µM*
Cc1cc(C)cc(NC(=O)Cn2c(=O)oc3cc(S(=O)(=O)N4CCC(C)CC4)ccc32)c1,-15%,u,-7%,u,-1%,-18%
Cc1ccc(S(=O)(=O)N(C)c2ccc(C(=O)N3CCN(Cc4ccc5c(c4)OCO5)CC3)cc2)cc1,6.5µM*,10,-22%,u,u,-73%
COC(=O)c1ccc(NC(=O)COc2ccc([N+](=O)[O-])cc2)cc1,u,11,-44%,10µM*,u,-6%
CC(C)CCOc1ccc(C(=O)N2CCN(c3ncccn3)CC2)cc1,-16%,-8,-10%,-5%,-4%,7%
O=C1CC2(CCOCC2)Oc2ccc3ccccc3c21,x,9,x,x,x,4%

# Bioassay records: PubChem BioAssay, National Center for Advancing Translational Sciences (NCATS)
